# An excerpt weighted towards active compounds, which were near 6% of everything screened.
# D1 potentiator – enhances dopamine response at the human D1 receptor; P21728; HEK293 TREx D1 cells, calcium flux, dopamine EC20 potentiation; potentiation, % at 10 µM; 360,000 tested, 0.036% active; AID 504651; in the data active = potentiation above about 30%
# D1 ag – human D1 receptor agonism | P21728 | activation, % at 2 µM | HEK293 T-REx D1 cells, calcium flux, agonist mode | 360,000 tested, 1% active; in the data active = activation above about 30%
#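 Inducible HEK293 T-REx D1 cells, force-coupled to calcium signalling, were plated at 4000 cells/well with tetracycline and held overnight at 30 C. After no-wash calcium dye loading, compound-evoked calcium rise over 180 s flagged agonists.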
# DRD3 agonist – D3 dopamine receptor (human) agonism | P35462 | D3R DiscoveRx beta-arrestin cells, luminescence, 90 min | max activation, % | 410,000 tested, 0.58% active | AID 652048; in the data active = max activation above about 30%
# Target sequence (P35462 whole entry, looked up): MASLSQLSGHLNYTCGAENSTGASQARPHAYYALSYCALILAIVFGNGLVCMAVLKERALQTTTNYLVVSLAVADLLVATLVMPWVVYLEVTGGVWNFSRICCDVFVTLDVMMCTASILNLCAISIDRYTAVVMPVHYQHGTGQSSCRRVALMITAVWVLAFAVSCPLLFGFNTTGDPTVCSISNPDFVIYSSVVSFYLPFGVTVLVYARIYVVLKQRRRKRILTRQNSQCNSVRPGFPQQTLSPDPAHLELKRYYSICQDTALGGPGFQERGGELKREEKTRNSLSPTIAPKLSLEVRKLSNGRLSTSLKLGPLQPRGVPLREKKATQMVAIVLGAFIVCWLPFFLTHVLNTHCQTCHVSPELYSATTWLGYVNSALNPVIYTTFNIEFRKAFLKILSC
#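 Agonist mode: compounds and dopamine controls were applied to plated cells for 90 min at 37 degrees C after an overnight attachment at 1500 cells/well. Luminescent read-out followed 30 - 60 minutes at room temperature with DiscoveRx detection reagent.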
# DRD3 antagonist – antagonists of human D3 dopamine receptor. P35462. D3R cells, DiscoveRx beta-arrestin luminescence, antagonist mode; hits give low values. max response, negative = inhibition, %. 360,000 tested, 2.5% active. AID 652054; in the data active = max response below about -50%
#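 Cells plated overnight at 1500 cells/well, then exposed to library compounds with dopamine controls for 90 minutes at 37 degrees C. DiscoveRx reagent added for 30–60 minutes at room temperature; luminescence read, quantitative HTS format.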
# D1 antag – blocks dopamine activation of the human D1 receptor | activity change, negative = inhibition, % at 10 µM | HEK293 TREx D1 cells, calcium flux, dopamine EC80; hits give low values | 360,000 tested, 3.2% active; in the data active = activity change below about -30%
#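 Using tetracycline-induced force-coupled D1 Hek293 cells and a calcium dye, signals were followed for 180 s after compound, then for 180 s after EC80 dopamine, to detect inhibitors.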
# Hits are given with their value; – = inactive; ? = inconclusive; · = not tested or not shown.
SMILES,D1 potentiator,D1 ag,DRD3 agonist,DRD3 antagonist,D1 antag
CC(=O)c1cccc(NC(=O)CSc2nc3c(=O)n(C)c(=O)n(C)c3n2C)c1,–,–,–,·,·
O=S(=O)(Nc1ccc(-c2ccc(N3CCCC3)nn2)cc1)c1ccc(OC(F)(F)F)cc1,–,–,–,·,–
C/C=C(/C)C(=O)O[C@@H]1c2c(ccc3ccc(=O)oc23)OC(C)(C)[C@@H]1OC(=O)/C(C)=C\C,–,–,47.1,–,–
CC(=NNC(=S)N1CCCCC1)c1cccc(C)n1,·,·,–,-106.8,·
Cc1cccc(N2CCN(C(=O)C3CCN(S(=O)(=O)c4ccc5c(c4)oc(=O)n5C)CC3)CC2)c1C,–,–,–,·,–
OCCN1CCN(CCOc2ccccc2-c2ccccc2)CC1,–,–,–,-85,–
Cc1ccc(NC(=O)Cn2cc3c(n2)CCCCC3)cc1,–,40,–,·,–
O=C(CN1CCN(S(=O)(=O)c2ccc(Cl)cc2)CC1)Nc1ccc2c(c1)OCO2,·,·,–,–,·
O=C(CC[C@H]1O[C@@H](n2ccc(=O)[nH]c2=O)[C@H](O)[C@@H]1O)N[C@H](Cc1ccccc1)C(=O)NCCCc1ccccc1,·,·,–,–,·
CCc1ccc(-n2c(Cc3ccccc3)nnc2SCc2nc(-c3cccs3)no2)cc1,–,84,–,·,-37
COCCN(CCOC)S(=O)(=O)c1ccc(C(=O)Nc2nnc(C3CC3)o2)cc1,–,–,–,-53,–
Cc1ccc(OCCNCC(O)COc2ccccc2)cc1 (configuration not stated),–,–,–,-83,–
O=C(c1cccc(OC2CCN(Cc3ccc(F)cc3Cl)CC2)c1)N1CCCC1,–,–,–,–,-32.8
CCOC(=O)C1CCCN(S(=O)(=O)c2ccc(N3CCCCS3(=O)=O)cc2)C1 (configuration not stated),–,–,–,·,–
N#CCc1nc2ccc(S(=O)(=O)N3CCOCC3)cc2s1,–,39,–,–,–
COC(=O)c1ccccc1NC(=O)c1ccccc1OC,–,–,–,–,–
COc1cc(/C=C2\SC(=S)N(C(Cc3ccccc3)C(=O)O)C2=O)ccc1O (configuration not stated),–,47.0,–,–,–
CCc1ccc(NC(=O)C2CCN(S(=O)(=O)c3c(C)noc3/C=C/c3cccs3)CC2)cc1,–,–,–,·,–
Cn1c(SCC(=O)c2ccc(F)cc2)nnc1-c1ccccc1Br,–,–,–,·,–
CC(NC(=O)CN1CCN(c2cccc(Cl)c2)CC1)c1ccccc1 (configuration not stated),–,–,–,?,–
CCOc1ccc(CCNC(=O)C2CCN(c3ncnc4c3nc3n4CCCCC3)CC2)cc1,–,–,66.4,·,–
O=C(CCCCl)Oc1ccc2cc(-c3ccc4ccccc4n3)c(=O)oc2c1,–,51,–,–,–
O=C(c1ccc(F)cc1)C1CCN(CCn2c(=S)[nH]c3ccccc3c2=O)CC1,–,–,–,·,-78.7
CC(NC(=O)CCCN1C(=O)c2ccccc2C1=O)c1ccc2c(c1)CCCC2 (configuration not stated),–,–,–,–,-40
COc1cccc(N2CCN(c3c4c(nc5nncn35)CCC4)CC2)c1,–,–,–,·,–
SMILES,D1 potentiator,D1 ag,DRD3 agonist,DRD3 antagonist,D1 antag
COc1cc2c(cc1OC)CN(Cc1cccs1)CC2,–,–,–,-54.2,–
O=C(O)Cn1nc(N2CCN(c3ccccc3)CC2)ccc1=O,–,–,–,·,–
Cc1ccc(CNC(=O)c2cn(C)c3ccc(S(=O)(=O)N4CCC(C)CC4)cc3c2=O)cc1,–,–,–,·,–
Cc1ccc(OCCCSc2nc(-c3ccc(C(C)(C)C)cc3)nc3cc(=O)[nH]n23)cc1C,–,–,33,·,–
CNC(=O)CSc1nnc(-c2ccc3c(c2)OCO3)n1C,–,–,–,–,–
COc1ccc(Cn2ccc3nc(C)c(C(=O)N4CCN(c5cc(C)ccc5C)CC4)cc3c2=O)cc1,–,–,–,·,–
COc1cc(/C=N/N2C(=O)CSC2=S)cc(Br)c1O,–,44,–,–,–
CCOCCCNC(=O)c1c(NC(=O)c2cc(=O)c3cc(C)c(C)cc3o2)sc2c1CCC2,–,–,–,·,–
Cc1ccc(C(=O)NCC(=O)OCc2cc(=O)n3nc(C4CCCCC4)sc3n2)cc1,–,–,–,·,-45
Cc1sc2c(c1C)c(=O)n(-c1ccc(Cl)cc1)c(=O)n2Cc1c(F)cccc1Cl,–,–,–,·,–
O=C1NC(=S)S/C1=C\c1ccc2ccccc2c1,–,–,–,–,-31
CCN1CCN(C(c2ccccc2Cl)c2sc3nc(-c4ccco4)nn3c2O)CC1 (configuration not stated),–,–,–,·,·
COc1ccc(-c2cn[nH]c2C)cc1,–,–,–,–,-37
O=C(COC(=O)C1CCCCC1)Nc1cccc(F)c1,·,·,–,–,·
O=C(Cn1c(=O)nc(-c2ccccc2F)c2cc(Cl)ccc21)NCCCc1ccccc1,–,–,–,·,–
CC(=O)N1C=Cc2c(c(C)c3c([nH]c4ccccc43)c2C)C1,–,58,·,·,–
Cc1ccc(OCc2nc3ccccc3n2Cc2ccccc2Cl)cc1,–,–,–,·,–
CCc1ccc(NC(=O)N2CC=C(c3c[nH]c4ccccc34)CC2)cc1,–,–,–,·,–
COc1ccc(OC)c(NC(=O)N(C)CCc2c(C)nn(C)c2C)c1,–,–,–,·,–
CCOC(=O)C(=CNc1cccnc1Oc1ccc(C)c2c1CCC2)C(=O)OCC,–,–,37,–,–
Cn1c(=O)oc2cc(S(=O)(=O)N3CCC(C(=O)Nc4ccc(F)c(Cl)c4)CC3)ccc21,–,–,–,·,-52
CCC1CN(C(=O)N2CCC(C(=O)NCCc3cc(OC)ccc3OC)CC2)c2ccccc2O1 (configuration not stated),–,–,–,·,–
Cc1ccc(-c2nnn(CC(=O)N(c3cccc(F)c3)C(C(=O)NC(C)(C)C)c3ccco3)n2)o1 (configuration not stated),–,–,–,–,-39
O=C(C1=NN(c2ccccc2)C2C(=O)N(c3cccc(Cl)c3)C(=O)C12)c1ccccc1 (configuration not stated),–,104,–,–,–
Cc1ccc(NC(=S)N/N=C/c2ccc([N+](=O)[O-])s2)cc1,–,31.3,–,?,–
SMILES,D1 potentiator,D1 ag,DRD3 agonist,DRD3 antagonist,D1 antag
C[C@H](NC(=O)c1nc[nH]c1C(=O)NC1CCN(C(=O)OC(C)(C)C)CC1)C(=O)OCc1ccccc1,–,–,34,–,–
O=C(Nc1ccc(Cl)cc1)Nc1ccc(Cl)c(Cl)c1,–,–,–,–,-33.6
Cc1c(NC(=O)Nc2cccc(C(F)(F)F)c2)sc2nc3n(c(=O)c12)CCC(C)CC3 (configuration not stated),–,–,–,·,–
CCOC(=O)c1cccc(NC(=O)N2CC(CC)Oc3ccccc32)c1 (configuration not stated),–,–,–,·,–
Cc1ccc(OC(C)C(=O)Nc2ccc(S(=O)(=O)N3CCOCC3)cc2)cc1 (configuration not stated),–,39,–,–,–
COc1cc2c(cc1OC)C(c1cc(Br)ccc1F)N(C(=O)CCl)CC2 (configuration not stated),–,–,–,-87,–
COc1ccc(NC(=O)CCc2nnc3n(CC(C)C)c(=O)c4ccccc4n23)cc1,–,–,–,·,–
O=C(CN1CCCC1)Nc1nc(-c2ccc(Cl)cc2)cs1,·,·,–,–,·

# From PubChem BioAssay
